Shown are actives, neighbours in structure and some others; about 1.7% of the full set was active somewhere.
PTHR1 agonist = qHTS for PTHR1 Agonists: Primary Screen. Potency, µM (doses to about 115 µM), for inactives: top-dose activation, hits mostly activators. AID 743266, 2014. Parathyroid hormone/parathyroid hormone-related peptide receptor (Homo sapiens), Q03431. 410,000 compounds, 0.075% hits. HEK293 GP2 PTHR1 cells, GloSensor cAMP luminescence, 1 h; also: nearly all actives have a fitted effect of over 55% in size
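HEK-293-derived GP2 cells expressing PTHR1 and a GloSensor cAMP reporter, 3,000/well, plated overnight, given luciferin plus IBMX (each 0.5 mM as added) for 1 h at 37 °C, then compound for 1 h at 37 °C. Luminescence was read after 15 min at room temperature.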
GLP1R inv ag = qHTS of GLP-1 Receptor Inverse Agonists (Inhibition Mode). HEK293 GLP-1R CRE-luciferase, luminescence, 24 h; GLP-1R form is constitutively active. 410,000 compounds, 1.6% hits. Glucagon-like peptide 1 receptor (Homo sapiens), P43220. Potency, µM (top dose mostly 38.3 µM), for the others: at the highest dose activity change, negative = inhibition, actives largely listed as inhibitors; also: % is scaled to controls: 0 for no effect and ±100 for the full control effect; nearly all actives have a fitted effect of over 55% in size
Target sequence (P43220 whole entry, looked up): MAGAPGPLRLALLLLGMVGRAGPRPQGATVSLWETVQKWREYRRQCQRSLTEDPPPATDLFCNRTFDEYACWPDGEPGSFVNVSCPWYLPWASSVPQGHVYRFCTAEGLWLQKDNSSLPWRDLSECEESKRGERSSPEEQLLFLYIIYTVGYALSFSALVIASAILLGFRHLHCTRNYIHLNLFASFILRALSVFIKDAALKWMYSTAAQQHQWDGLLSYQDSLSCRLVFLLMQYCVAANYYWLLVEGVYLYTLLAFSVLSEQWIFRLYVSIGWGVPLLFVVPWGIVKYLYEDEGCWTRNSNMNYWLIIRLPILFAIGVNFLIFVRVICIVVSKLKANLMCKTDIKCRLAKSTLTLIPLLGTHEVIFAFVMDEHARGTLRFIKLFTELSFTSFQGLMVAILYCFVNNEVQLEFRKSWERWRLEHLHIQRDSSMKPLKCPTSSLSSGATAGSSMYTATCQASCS
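HEK293 cells stably co-expressing a cAMP-responsive luciferase reporter and constitutively active GLP-1R were seeded, incubated 12 h, then exposed to compounds for 24 h at 37 C. Luminescence was read 12 min after detection reagent; inverse agonists lower signal.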
GLP-1R agonist = qHTS of GLP-1 Receptor Agonists; Potency, µM (doses to about 45.6 µM), inactives show at the highest dose activation, usual class: activators; HEK293 GLP-1R CRE-luciferase, luminescence, 4-6 h; cells express a hypersensitive GLP-1R form; 380,000 compounds, 0.007% hits; also: % of control where 0% means no effect
HEK293 tox = qHTS of GLP-1 Receptor Inverse Agonists: Cytotox Screen; AID 624418, 2012; HEK293 cAMP-luciferase reporter cells, luminescence, 24 h; Potency, µM (top dose mostly 38.3 µM), for inactives: top-dose activity change, negative = inhibition, hits mostly inhibitors; 410,000 compounds, 0.13% hits;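 also: loss of luciferase light is scored as toxicity; % is scaled to controls: 0 for no effect and ±100 for the full control effect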
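A 23 nL compound transfer followed 12 hours of cell culture at 37 deg C; exposure then lasted 24 hr. Luciferase assay detection reagent was dispensed and plates read for luminescence after a 12 min room-temperature wait.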
An asterisk follows results filed as active; i = inactive; ? = inconclusive; . = no result shown; [ ] = another dose, or the depositor's remark. Calls follow the shape of the dose curve; as a rule, active = well fitted curve in the direction sought with a large enough effect; inconclusive = small, poorly fitted or top-dose-only effect, or another doubt; inactive = no such curve, though single readings can be large; an effect the other way counts as inactive or inconclusive. Potency is read from the fitted curve at half-maximal effect.

SMILES	PTHR1 agonist	GLP1R inv ag	GLP-1R agonist	HEK293 tox
Cc1ccc(SCc2c(C(=O)N/N=C/c3ccc4c(c3)OCO4)nnn2-c2nonc2N)cc1	-4%	0%	-6%	2%
O=C(NC(=S)NC1CCCCC1)c1ccccc1	-8%	?	1%	?
Cc1ccc(CN2CCc3c(OCc4ccc(F)cc4)cccc3C2=O)cc1	-36%	4.5µM*	13%	12%
COc1ccc(Nc2nnc(SCC(=O)/C=C3/N(C)c4ccccc4C3(C)C)s2)cc1	-35%	11µM*	-2%	-23%
N=c1n(CCN2CCCCC2)c2ccccc2n1CC(=O)c1ccc(Cl)c(Cl)c1	-5%	5.6µM*	11%	?
O=C1CSc2nc3ccccc3n21	-6%[57.5 µM]	4%	5%	11%
Cc1ccccc1Nc1scc(-c2ccc(Cl)cc2)[n+]1-c1ccccc1C	-15%	10µM*	-1%	-19%
O=c1c2ccccc2oc2ccc(C#CC3(O)CCCCC3)cc12	-28%	7.1µM*	-1%	-27%
N#Cc1c(-c2ccccc2)c(-c2ccccc2)nn(CC(=O)NNC(=O)Nc2ccc(Cl)cc2)c1=O	15%	10µM*	5%	-22%
Cc1cc(-c2csc3ncnc(N4CCN(C)CC4)c23)cc(C)c1C	-1%	?	14%	1%
COc1cc(OC)cc(-c2c(-c3ccc(F)cc3)c3cc(-c4cccc5[nH]ccc45)ccc3n2C)c1	-30%	5.6µM*	-5%	9%
CCOc1ccc(-c2c(C(=O)N/N=C/c3cccs3)nnn2-c2nonc2N)cc1	16%	-30%	0%	-21%
O=C(CNc1ccc(F)cc1Cl)Nc1cccc(S(=O)(=O)N2CCCCC2)c1	-34%	?	4%	-24%
Cc1ccc(-c2cc(C(=O)Nc3ccc(S(=O)(=O)N4CC(C)OC(C)C4)cc3)[nH]n2)c(O)c1 (configuration not stated)	-38%	1.1µM*	6%	-13%
COc1ccccc1CNc1nc(Nc2ccccc2-n2cccn2)c2sccc2n1	-12%	3.2µM*	33%	-10%
O=C(CSc1nc2c([nH]c3ccccc32)c(=O)n1-c1ccccc1F)Nc1cccc(C(F)(F)F)c1	-14%	11µM*	3%	-22%
O=C(Cc1c[nH]c2ccccc12)N1CCN(S(=O)(=O)c2ccc(F)cc2)CC1	i	-15%	1%	-6%
CCC(C)C1OC2(C=CC1C)CC1CC(C/C=C(\C)C(OC3CC(OC)C(OC4CC(OC)C(NC(C)=O)C(C)O4)C(C)O3)C(C)/C=C/C=C3\COC4C(O)C(C)=CC(C(=O)O1)C34O)O2 (configuration not stated) (tested in a mixture with another compound)	.	.	1%	.
Cc1ccc(Cl)cc1NC(=O)COC(=O)CC(C)(C)CC1=NS(=O)(=O)c2ccccc2N1	-11%	?	1%	-9%
CC1CN(C(=O)COC(=O)c2ccc3ncsc3c2)CC(C)O1 (configuration not stated)	i	4%	4%	-2%
COc1ccc2c(c1)Cc1sc(NC(=O)c3ccccc3C)nc1-2	-2%	4%	.	-21%
Oc1c(CN2CCc3ccccc3C2)cc(Cl)c2cccnc12	22µM*	?	-2%	?
CN(Cc1ccccc1)C(=O)c1cc2ccccc2o1	-10%	6%	-1%	5%
O=S1OCCN1c1ccccc1 (configuration not stated)	6%	13%	3%	5%
CCC(=O)N(Cc1cc2cc(C)c(C)cc2[nH]c1=O)C1CCCCC1	-63%[57.5 µM]	10µM*	-3%	-29%
SMILES	PTHR1 agonist	GLP1R inv ag	GLP-1R agonist	HEK293 tox
CC(=O)c1ccc(NC(=S)NC(NC(=O)c2ccco2)C(Cl)(Cl)Cl)cc1 (configuration not stated)	-11%	5µM*	-17%	-7%
O=C1CCCC/C1=N\Nc1ccc(OCc2ccccc2)cc1	-22%	2.8µM*	5%	-23%
Cc1c(C(=O)N2CCCCC2)oc2ccc(S(=O)(=O)N3CC(C)CC(C)C3)cc12 (configuration not stated)	-84%[57.5 µM]	8.9µM*	1%	-17%
CC(C)(C)OC(=O)N1CCC(c2c(C(=O)Nc3ccc4c(c3)OCO4)cnn2-c2ccc(F)cc2F)CC1	i	?	.	-5%
CCCCC(=O)OC1=C(C(=O)c2ccccc2)N(CCC)S(=O)(=O)c2ccccc21	-4%	11µM*	.	-25%
COc1ccc(CNC(=O)C2CCCN2C(=O)NCc2ccccc2)cc1 (configuration not stated)	-22%	8%	-5%	5%
NS(=O)(=O)c1ccc(NC(=O)Nc2ccc(C(F)(F)F)cc2)cc1	-15%	5µM*	5%	-12%
COC(=O)[C@@H](Cc1ccccc1)NC(=O)Cn1cc(C)c(=O)[nH]c1=O	i	7%	11%	2%
COc1ccccc1N1CCN(c2nc3ccccc3n3cnnc23)CC1	i	-22%	.	-7%
CCOC(=O)c1ccn(-c2nc(-c3cccc(OC)c3)cc(C(F)(F)F)n2)n1	-80%	?	.	-2%
O=C(NC(c1ccccc1)c1ccccc1)c1ccc(S(=O)(=O)C(F)F)cc1	i	-1%	-5%	-8%
Cc1ccc(-c2nnc(SCC(N)=O)nc2-c2ccc(C)cc2)cc1	-8%	-30%	2%	-8%
CN(CCCNC(=O)C1CCC(CNS(=O)(=O)c2ccccc2)CC1)Cc1ccccc1 (configuration not stated)	i	3.5µM*	9%	-1%
O=C(COC(=O)c1cc(-c2ccc(F)cc2)nc2ccccc12)NCC1CCCO1 (configuration not stated)	-17%	?	21%	-15%
Cc1ccc(NC(=O)c2cc(S(=O)(=O)NC3CCCCC3)ccc2F)cc1Cl	-10%	7.9µM*	.	-32%
O=C(NC12CC3CC(CC(C3)C1)C2)c1cc(F)c(F)cc1Cl	-38%	10µM*	-3%	-1%
Cc1cc(NC(=O)CSc2nnc(COc3ccccc3)n2Cc2ccco2)no1	i	1%	-8%	5%
COCCNC(=O)CCC(=O)NNc1nc2ccccc2c2nc(-c3ccccc3)nn12	-6%	-7%	7%	3%
Cc1ccc(CCN2C(Nc3ccccc3)=NC[C@@H]2C)cc1	-24%	-1%	-7%	2%

Bioassay records from PubChem.
